Measured values from PubChem BioAssay (NCATS).
Results filed as inconclusive are left out. Calls of active or inactive are those of the source. Calls follow the shape of the full dose curve.

Columns and labels:
[1] = Primary qHTS for inhibitors of SARS-S pseudo-typed particle cell entry (AID 1479145); also: nearly all actives have a fitted effect of over 45% in size
[2] = Primary qHTS for Huh7 cytotoxicity: counterscreen for inhibitors of MERS-S pseudotyped particle cell entry (AID 1479147)
[3] = Primary qHTS for inhibitors of MERS-S pseudo-typed particle cell entry (AID 1479149); also: nearly all actives have a fitted effect of over 60% in size
[4] = Primary qHTS for Vero E6 cytotoxicity: counterscreen for inhibitors of SARS-S pseudo-typed particle cell entry (AID 1479150)

Measured: Potency

CN[C@@H]1[C@@H](O)[C@@H](O[C@@H]2[C@H](O)[C@H](O[C@H]3OC(CN)=CC[C@H]3N)[C@@H](N)C[C@H]2N)OCC1(C)O (some centres not stated)
inactive: all assays above

CCCCCCCCCCCCCCCCCCO
inactive: all assays above

O=C(CS(=O)Cc1ccco1)NC/C=C\COc1cc(CN2CCCCC2)ccn1 (configuration not stated)
inactive: all assays above

O=C(Oc1ccccc1)c1ccccc1O
inactive: all assays above

Cc1cccc(C)c1NC(=O)c1cc(S(N)(=O)=O)c(Cl)cc1O
inactive: all assays above

CCCCC(=O)OCC(=O)[C@H]1[C@H](C)C[C@H]2[C@@H]3C[C@H](F)C4=CC(=O)C=C[C@]4(C)[C@@]3(F)[C@@H](O)C[C@@]21C
inactive: all assays above

NC(N)=Nc1nc(CSCC/C(N)=N/S(N)(=O)=O)cs1
inactive: all assays above

c1ccc2c(CC3=NCCN3)cccc2c1
inactive: all assays above

Cc1ncc([N+](=O)[O-])n1CC(C)O (configuration not stated)
inactive: all assays above

Nc1ccc(S(=O)(=O)Nc2ccc(Cl)nn2)cc1
inactive: all assays above

NS(=O)(=O)c1cc2c(cc1C(F)(F)F)NC(Cc1ccccc1)NS2(=O)=O (configuration not stated)
inactive: all assays above

COc1ccc2cc([C@H](C)C(=O)O)ccc2c1
inactive: all assays above

NC(=O)NC1N=C([O][Al])NC1=O (configuration not stated)
inactive: all assays above
